Measured values published in PubChem BioAssay (NCATS).
Records with an inconclusive call do not appear. Unless noted, the call rests on the fitted dose curve; in most records, active means well fitted inhibition curve with a large enough effect; inconclusive means small, poorly fitted or top-dose-only effect; inactive means flat fitted curve, though single readings scatter.

What follows are compounds tested against 3',5'-cyclic-AMP phosphodiesterase 4B (Homo sapiens) (UniProt Q07343) (assay: qHTS Assay for Inhibitors of PDE-IV (AID 607; active means well fitted activation curve with a large enough effect in the main read-out, with a control signal flat, not every such curve was filed as active; further: % of control where 0% means no effect)). Conditions: HEK293 ACTOne CNG channel cells, membrane potential fluorescence; series mostly up to 22.9 µM; activation (PDE inhibition): at the top concentration.
How it was run: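 The readout is membrane depolarisation from a cAMP-sensing CNG channel, detected with a potential dye at ex 535/em 590. Cells were HEK293-derived (endogenous PDE-IV) at 1000 cells/well, titrated up to 22.9 uM final.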

3',5'-cyclic-AMP phosphodiesterase 4B (Homo sapiens), sequence (Q07343 whole entry, looked up): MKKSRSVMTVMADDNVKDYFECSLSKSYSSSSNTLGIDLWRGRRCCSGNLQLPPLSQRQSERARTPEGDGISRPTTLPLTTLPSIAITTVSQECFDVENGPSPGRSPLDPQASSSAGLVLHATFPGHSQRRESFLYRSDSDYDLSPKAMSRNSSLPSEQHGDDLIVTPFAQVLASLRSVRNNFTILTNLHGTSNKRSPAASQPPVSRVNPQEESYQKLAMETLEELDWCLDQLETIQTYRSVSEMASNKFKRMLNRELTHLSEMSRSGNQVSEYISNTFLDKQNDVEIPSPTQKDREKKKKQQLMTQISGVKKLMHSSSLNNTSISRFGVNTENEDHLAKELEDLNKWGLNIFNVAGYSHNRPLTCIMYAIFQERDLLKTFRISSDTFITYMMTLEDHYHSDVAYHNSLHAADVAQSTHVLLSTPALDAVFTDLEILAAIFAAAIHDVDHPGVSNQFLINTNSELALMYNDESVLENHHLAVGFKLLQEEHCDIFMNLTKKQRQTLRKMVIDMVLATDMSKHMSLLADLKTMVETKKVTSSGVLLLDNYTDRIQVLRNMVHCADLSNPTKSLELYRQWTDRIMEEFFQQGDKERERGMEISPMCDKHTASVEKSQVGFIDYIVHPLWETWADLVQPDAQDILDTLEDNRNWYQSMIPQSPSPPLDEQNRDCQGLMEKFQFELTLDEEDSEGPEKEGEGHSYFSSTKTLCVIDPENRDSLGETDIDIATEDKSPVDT

Activation (PDE inhibition), inactive:
COC(=O)[C@@]1(Cc2ccc(F)cc2)[C@H]2c3cc(C(=O)N(C)C)n(CC4CC4)c3C[C@H]2CN1C(=O)c1ccccc1 13.2%
C[C@@H](C(=O)NCc1ccccc1)[C@@H]1C[C@@]1(C)[C@@H](NC(=O)OCc1ccccc1)c1ccccc1 17.3%
COc1ccc(NC(=O)CCCCC#Cc2ccccc2)cc1 25.6%
CCCC/C=C/C(NC(=O)OCc1ccccc1Cl)c1ccccc1 (centres undefined) 17.9%
COC(=O)[C@@]1(Cc2ccc(OC)cc2)[C@H]2c3cc(C(=O)N4CCCC4)n(Cc4ccc(S(C)(=O)=O)cc4)c3C[C@H]2CN1C(=O)c1ccccc1 20%
COC(=O)[C@@]1(Cc2ccc(OC)cc2)[C@H]2c3cc(C(=O)N4CCCC4)n(CCc4ccc(O)c(OC)c4)c3C[C@H]2CN1C(=O)c1ccccc1 4.09%
COC(=O)[C@@]1(Cc2ccc(OC)cc2)[C@H]2c3cc(C(=O)N4CCCC4)n(CCc4ccc(O)c(O)c4)c3C[C@H]2CN1C(=O)c1ccccc1 -15.9%
CCc1c2c(nc3ccc(OC)cc13)OC(C)C2 (centres undefined) 15.8%
COC(=O)[C@@]1(Cc2ccc(F)cc2)[C@H]2c3cc(C(=O)N4CCCC4)n(Cc4cc(C)n(C)n4)c3C[C@H]2CN1C(=O)c1ccccc1 7.8%
COC(=O)[C@@]1(Cc2ccc(OC)cc2)[C@H]2c3cc(C(=O)N4CCCC4)n(Cc4ccc(C)o4)c3C[C@H]2CN1C(=O)c1ccccc1 22.3%
COC(=O)[C@@]1(Cc2ccc(OC)cc2)[C@H]2c3cc(C(=O)N4CCCC4)n(CCc4ccccn4)c3C[C@H]2CN1C(=O)c1ccccc1 2.54%

The compounds below were run against Luciferin 4-monooxygenase (Photinus pyralis) (UniProt P08659) (assay: Biochemical firefly luciferase enzyme assay for NPC (AID 624030;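 further: purified P. pyralis luciferase at 10 nM with luciferin and ATP substrate; 0% = DMSO and -100% = full luciferase inhibition by PTC124 control; nearly all actives have a fitted effect of over 70% in size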)). Conditions: purified P. pyralis luciferase, luminescence, 5 min; series mostly up to 58.6 µM; activity change, negative = inhibition: at the top concentration.
How it was run: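 Counter-screen for direct inhibition of the luciferase enzyme by approved-drug library compounds, run at 10 nM enzyme in 50 mM Tris acetate (final). Luminescence was read within 5 min of enzyme-buffer addition and normalized to PTC124 versus DMSO (0%).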

Luciferin 4-monooxygenase (Photinus pyralis), sequence (P08659 whole entry, looked up): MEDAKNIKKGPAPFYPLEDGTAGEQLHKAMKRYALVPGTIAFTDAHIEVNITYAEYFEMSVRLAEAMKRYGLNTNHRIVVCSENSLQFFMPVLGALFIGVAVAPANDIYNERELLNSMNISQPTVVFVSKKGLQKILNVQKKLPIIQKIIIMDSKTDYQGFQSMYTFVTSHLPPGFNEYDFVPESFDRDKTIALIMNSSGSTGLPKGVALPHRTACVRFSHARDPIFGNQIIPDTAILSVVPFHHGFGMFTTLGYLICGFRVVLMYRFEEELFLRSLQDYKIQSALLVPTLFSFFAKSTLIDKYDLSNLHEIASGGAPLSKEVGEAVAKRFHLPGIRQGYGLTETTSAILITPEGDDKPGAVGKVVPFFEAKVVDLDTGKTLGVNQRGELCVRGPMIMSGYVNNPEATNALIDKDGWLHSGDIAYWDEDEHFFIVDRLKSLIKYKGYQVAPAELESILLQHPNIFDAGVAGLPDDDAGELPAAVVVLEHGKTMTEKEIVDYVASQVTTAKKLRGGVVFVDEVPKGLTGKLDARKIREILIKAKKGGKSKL

Activity change, negative = inhibition, inactive:
CC(C)(C)CC(=O)OCC(=O)[C@@]12OC(C)(C)O[C@@H]1C[C@H]1[C@@H]3CCC4=CC(=O)C=C[C@]4(C)[C@@]3(F)[C@@H](O)C[C@]12C -1.17%
CCN1CCC[C@@H]1CNC(=O)c1cc(S(=O)(=O)CC)ccc1OC -2.47%
CO/N=C(\C(=O)N[C@@H]1C(=O)N2C(C(=O)[O-])=C(C[n+]3cccc4c3CCCC4)CS[C@H]12)c1csc(N)n1 -17.7%
Cc1ccccc1C(=O)N1CC/C(=N/OS(=O)(=O)O)c2ccc(Cl)cc21 -7.44%
c1cnc2cc3c(cc2n1)[C@@H]1CNC[C@@H]3C1 1.04%
C[N+]1(C)CCN(C[C@@](O)(c2ccccc2)C2CCCCC2)CC1 -1.92%
COCC1=C(C(=O)OC(C)OC(=O)OC(C)C)N2C(=O)C(NC(=O)/C(=N/OC)c3csc(N)n3)[C@H]2SC1 (some centres undefined) -5.44%
CC[C@@H]1OC(=O)C[C@H](O)[C@@H](C)[C@@H](O[C@H]2O[C@@H](C)[C@H](O[C@@H]3C[C@](C)(O)[C@H](O)[C@@H](C)O3)[C@@H](N(C)C)[C@@H]2O)[C@@H](C=O)C[C@@H](C)C(=O)/C=C/C(C)=C[C@@H]1CO[C@H]1O[C@@H](C)[C@H](O)[C@H](OC)[C@@H]1OC 1.17%
c1ccc(C(OC2CCCN(CCc3ccc4c(c3)OCO4)C2)c2ccccc2)cc1 (centres undefined) 0.0642%
CN[C@H](CC(C)C)C(=O)N[C@H]1C(=O)N[C@@H](CC(N)=O)C(=O)N[C@H]2C(=O)N[C@H]3C(=O)N[C@H](C(=O)N[C@H](C(=O)O)c4cc(O)cc(O)c4-c4cc3ccc4O)[C@H](O)c3ccc(c(Cl)c3)Oc3cc2cc(c3O[C@@H]2OC(CO)[C@@H](O)[C@H](O)[C@H]2O[C@H]2C[C@](C)(N)[C@H](O)[C@H](C)O2)Oc2ccc(cc2Cl)[C@H]1O (some centres undefined) -5.7%
O=P(O)(O)OC[C@@H](O)CO -6.86%
CC(C)=CCC/C(C)=C\CC/C(C)=C\CC/C(C)=C\CC1=C(C)C(=O)c2ccccc2C1=O -5.07%
CC(=O)C1(O)CCC2C3CC(C)C4=CC(=O)CCC4(C)C3CCC21C (centres undefined) -1.35%
CO[C@H]1[C@@H](O)[C@H](N)[C@@H](O[C@H]2O[C@@H]([C@H](C)N)CC[C@H]2N)[C@H](O)[C@@H]1N(C)C(=O)CN 10.6%
CCCCCCCC(=O)CC[C@H]1[C@@H](C/C=C/CCCC(=O)OC(C)C)[C@@H](O)C[C@H]1O 2.73%
CN1CC[C@H](c2c(O)cc(O)c3c(=O)cc(-c4ccccc4Cl)oc23)[C@@H](O)C1 -13.6%
OC[C@H]1O[C@H](OC/C=C/c2ccccc2)[C@H](O)[C@@H](O)[C@@H]1O -0.742%
CO/N=C(\C(=O)N[C@@H]1C(=O)N2C(C(=O)O)=C(Cn3nnc(C)n3)CS[C@H]12)c1csc(N)n1 0.691%
